For 22 compounds, Inhibition results are on record in ChEMBL document CHEMBL4513146, “CO-ADD screening of Karazin Kharkiv National University (Ukraine) compounds”.

Entries with a potency or affinity are not part of this list.

One test deals with Klebsiella pneumoniae. To be noted: Concentration 32 ug.mL-1;; ASSAY_TEST Inhibition of Bacterial Growth; detection method Absorption (OD600); MEDIA CAMHB; plate type 384well; NBS; CORNING #3640; time 18 hr.
The subject of another test is Candida albicans. To be noted: Concentration 32 ug.mL-1; ASSAY_TEST Inhibition of Fungal Growth; detection method Absorption (OD530).
The subject of the next test is Cryptococcus neoformans. To be noted: Concentration 32 ug.mL-1; ASSAY_TEST Inhibition of Fungal Growth; detection method Resazurin; Absorption (OD600-OD570); plate type 384well; NBS; CORNING #3640.

In the case of `CCc1nnc2c(SCC(=O)Nc3cc(Cl)ccc3OC)nc3ccccc3n12`, the Inhibition (in general, the drop in the measured response relative to a control, in per cent) with Klebsiella pneumoniae was 11.61%; in the test with Candida albicans, 1.63%; in the test with Cryptococcus neoformans, -7.04%.

Regarding `CC(C)c1ccc(N(Cc2cc(F)cc(F)c2)S(=O)(=O)c2cccn3cnnc23)cc1`, the values for the Inhibition in the test on Klebsiella pneumoniae, in the test on Candida albicans and in the test with Cryptococcus neoformans were 4.84%, 0.58% and -6.06%, respectively.

Turning to `O=C(Cn1nc2c3sc(N4CCCC4)nc3ncn2c1=O)Nc1ccccc1Br`, the Inhibition was 2.42% with Klebsiella pneumoniae, 1.39% in the test with Candida albicans and -9.14% in the test with Cryptococcus neoformans.

For `O=c1c2sccc2n2c(=O)n(Cc3ccc(Br)cc3)nc2n1Cc1cccs1`, the Inhibition is recorded as -4.09% in the test on Klebsiella pneumoniae, 49.64% in the test on Candida albicans and -28.37% in the test on Cryptococcus neoformans.

As to `CCCCn1c(=O)c2sccc2n2c(=O)n(CC(=O)c3ccc(OC)cc3)nc12`, the Inhibition in the test with Klebsiella pneumoniae is 1.02%; with Candida albicans, 4.16%; with Cryptococcus neoformans, -36.83%.

Regarding `COc1cccc(CNC(=O)Cn2nc3c4cc(-c5cc(C)ccc5C)nn4ccn3c2=O)c1OC`, the Inhibition in the test on Klebsiella pneumoniae is 6.77%; in the test with Candida albicans, -1.47%; in the test with Cryptococcus neoformans, -13.57%.

With `Cc1cc2nn(CC(=O)Nc3ccc(F)cc3Cl)c(=O)n2c(Nc2ccc(F)cc2)n1`, the Inhibition in the test with Klebsiella pneumoniae was 8.79%; in the test on Candida albicans it was 8.11%; in the test on Cryptococcus neoformans, -3.99%.

Turning to `Cc1ccc(NC(=O)Cn2nc3c4c5c(sc4ncn3c2=O)CCCC5)c(Cl)c1`, the Inhibition in the test with Klebsiella pneumoniae is 3.19%; in the test with Candida albicans, 9.32%; with Cryptococcus neoformans, -16.36%.

As to `Cc1cc2nn(CC(=O)Nc3cc(F)cc(F)c3)c(=O)n2c(Nc2ccccc2C)n1`, the values for the Inhibition in the test with Klebsiella pneumoniae, with Candida albicans and with Cryptococcus neoformans were 6.94%, 0.1% and -12.73%, respectively.

With `COc1ccc(-c2cc3c4nnc(CCC(=O)NCc5ccccc5Cl)n4ccn3n2)cc1`, the Inhibition in the test on Klebsiella pneumoniae is reported as 3.58%; in the test on Candida albicans, 1.3%; in the test with Cryptococcus neoformans, -11.66%.

Turning to `Cc1ccc(NC(=O)Cn2nc3cc(C)nc(Nc4ccc(F)c(C)c4)n3c2=O)cc1`, the Inhibition with Klebsiella pneumoniae is given as 11.85%; in the test on Candida albicans it was 7.21%; in the test with Cryptococcus neoformans, -5.79%.

Regarding `CC(C)CCn1c(=O)c2sccc2n2c(=O)n(CC(=O)N3CCC(Cc4ccccc4)CC3)nc12`, the Inhibition in the test on Klebsiella pneumoniae is -9.97%; with Candida albicans it was 0.93%; with Cryptococcus neoformans, -41.06%.

Consider `CC(C)c1nnc2c(SCC(=O)Nc3ccc(F)cc3F)nc3ccccc3n12`, for which the Inhibition is given as 13.12% in the test with Klebsiella pneumoniae, -0.24% in the test with Candida albicans and -26.87% in the test on Cryptococcus neoformans.

For `Cc1nnc2c(SCC(=O)Nc3cccc(Br)c3)nc3ccccc3n12`, the values for the Inhibition in the test on Klebsiella pneumoniae, with Candida albicans and in the test with Cryptococcus neoformans were 10.33%, 5.04% and -3.71%, respectively.

On to `O=C(NCc1ccccc1)c1ccc2nn(CC(=O)N3CCN(c4ccccc4)CC3)c(=O)n2c1`, for which the figures for the Inhibition in the test with Klebsiella pneumoniae, in the test with Candida albicans and in the test with Cryptococcus neoformans were 13.57%, 3.02% and -23.82%, respectively.

As for `CC(C)Cn1c(=O)c2sccc2n2c(=O)n(Cc3ccc(Cl)cc3)nc12`, the results for the Inhibition in the test with Klebsiella pneumoniae, with Candida albicans and in the test on Cryptococcus neoformans were 2.18%, -1.9% and -15.45%, respectively.

On to `Cc1ccc(-c2ccc3nn(CC(=O)Nc4ccc(C#N)cc4)c(=O)n3n2)cc1C`, for which the Inhibition in the test with Klebsiella pneumoniae was 8.41%; in the test on Candida albicans, 3.47%; in the test on Cryptococcus neoformans, -12.02%.

Consider `CCC(C)NC(=O)CCn1c(=O)c2ccccc2n2c(=O)n(CC(=O)NCc3cccs3)nc12` (stereo unspecified), for which the Inhibition in the test on Klebsiella pneumoniae is listed as 12.47%; with Candida albicans it was 0.11%; with Cryptococcus neoformans it was -24.13%.

In the case of `CCc1cccc(NC(=O)Cn2nc3c(SC4CCCCC4)nccn3c2=O)c1`, the Inhibition in the test with Klebsiella pneumoniae is on record as 3.05%; with Candida albicans, 12%; in the test on Cryptococcus neoformans, -17.3%.

Turning to `CCc1nnc2c(S(=O)(=O)N(Cc3ccc(F)cc3)c3cccc(Cl)c3)cccn12`, the Inhibition with Klebsiella pneumoniae is recorded as 0.19%; in the test on Candida albicans, 5.46%; in the test on Cryptococcus neoformans, -7.67%.

As to `Cc1ccccc1Oc1nccn2c(=O)n(CC(=O)Nc3ccc(C(C)C)cc3)nc12`, the Inhibition in the test on Klebsiella pneumoniae is 6.08%; with Candida albicans it was 37.73%; with Cryptococcus neoformans it was -9.72%.

On to `O=c1c2sccc2n2c(=O)n(Cc3ccccc3F)nc2n1Cc1cccs1`, for which the Inhibition is -1.85% in the test on Klebsiella pneumoniae, 38.88% with Candida albicans and -22.09% with Cryptococcus neoformans.
